Source: paper PMC7819943, “Rice protein-binding microarrays: a tool to detect cis-acting elements near promoter regions in rice”
Over roughly 35,000 sequences, “fluorescence intensity (a.u.)” has its median near 10,000; the highest 2% begin near 52,000. This excerpt belongs to a sample that is enriched for the highest values.

Each sequence was assayed against T1, OsWOX13 (Oryza sativa, UniProt Q5QMM3 1-267) (assay: protein-binding microarray (RPBM); PBS, 2% BSA, 51.3 ng/ul salmon testes DNA, 50 uM zinc acetate, 200 nM TF, 25 C, 1 h; high values mean tight binding). Settings: protein: recombinant; tags: N-terminal polyhistidine and DsRed monomer fusion (pET32a); label: CyDye5-dUTP incorporated in the synthesized complementary strand; 3' TTTTT single-stranded linker to array surface; dsDNA, one strand shown.
T1 sequence: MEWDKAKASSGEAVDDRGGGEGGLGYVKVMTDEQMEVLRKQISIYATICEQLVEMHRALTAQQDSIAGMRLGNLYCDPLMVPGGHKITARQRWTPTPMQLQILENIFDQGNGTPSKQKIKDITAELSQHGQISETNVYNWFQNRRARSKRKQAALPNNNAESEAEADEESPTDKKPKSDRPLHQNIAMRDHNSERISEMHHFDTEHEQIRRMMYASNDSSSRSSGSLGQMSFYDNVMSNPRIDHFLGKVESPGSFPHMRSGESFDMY
In short: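 Polyhistidine-tagged DsRed fusions of transcription factors, joined at the N-terminus, were expressed in E. coli BL21-CodonPlus and isolated on Ni–NTA. They were incubated at 200 nM for 1 h at 25 °C on a custom Agilent array, double-stranded and BSA-blocked, in PBS with 2% BSA, salmon testes DNA and 50 µM zinc acetate. The binding signal is per-feature fluorescence intensity (arbitrary units) read on an Axon 4000B scanner after washing.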

Point of comparison: “TTATTACAATTTAATTATATTTTAATTATTCTAAAAGCTTCGGAGTCACCTAGTGCAG”, binding signal 20200 fluorescence intensity (a.u.). Against it:
- TCTAAATTGTATTTCTATATGGACTCTAGTCTCCTCTTCACGGAGTCACCTAGTGCAG — lower, 14000 fluorescence intensity (a.u.)
- TACAATCTGATTAATTAATTAGCACGGAAAATAATGTCAACGGAGTCACCTAGTGCAG — higher, 59200 fluorescence intensity (a.u.)
- TAAACATCTGATTAGCTAAAAGTGTTTAATTAGATTTCCACGGAGTCACCTAGTGCAG — higher, 21800 fluorescence intensity (a.u.)
- TATTAATTTGTAATTAATATTGAATAACGCTGCGTGAGTACGGAGTCACCTAGTGCAG — higher, 45900 fluorescence intensity (a.u.)
- AGTCAAATTAATCACGCAGCTGAATGCTGAATAATGTGTCCGGAGTCACCTAGTGCAG — higher, 24000 fluorescence intensity (a.u.)
- GAAATAATTAATCAATTAACGCTGATGTGTGAGCTGCGTACGGAGTCACCTAGTGCAG — higher, 53800 fluorescence intensity (a.u.)
- GAAACGTGATTCAAATGATTATTCAGGTACAATAATCTTACGGAGTCACCTAGTGCAG — lower, 8070 fluorescence intensity (a.u.)
- TCCTCTCTTAATTAATTATTAGCTCGTGTTAATTGTTAAACGGAGTCACCTAGTGCAG — higher, 32800 fluorescence intensity (a.u.)
- AGCTCTGATTGAATTAGCTAATTATGGTTGCACGTCTAAGCGGAGTCACCTAGTGCAG — higher, 59600 fluorescence intensity (a.u.)
- CAGTTGATTGGCCGACGTTATGATATGGTAGCTGAATTAGCGGAGTCACCTAGTGCAG — higher, 44100 fluorescence intensity (a.u.)
- CGTCTAATTAAGCGTAGACGATCTGATTCGCTAGCTCGCACGGAGTCACCTAGTGCAG — lower, 10600 fluorescence intensity (a.u.)
- TCCCCTCTGATTAATTAATTAATTAATTAATTAGCTAAAACGGAGTCACCTAGTGCAG — higher, 65500 fluorescence intensity (a.u.)
- GAACAATAGATTAATATATAATTAAATAAATATTAGTCAACGGAGTCACCTAGTGCAG — higher, 25100 fluorescence intensity (a.u.)
- TTACAAGACTTTCAATTATTATCCACATTTATATAGATGTCGGAGTCACCTAGTGCAG — lower, 7150 fluorescence intensity (a.u.)
- CACCAATCAGGGTTCCAAGTAGAAGAGGTGGGCAGAGAGCCGGAGTCACCTAGTGCAG — lower, 6870 fluorescence intensity (a.u.)
- GATAATTTGGTCATTGCTAAAATATTTGGGAAAAGTTAGCCGGAGTCACCTAGTGCAG — higher, 23700 fluorescence intensity (a.u.)
- TTATAATTGGAAAATAAATGAAGGGTTATAATTAAATGAACGGAGTCACCTAGTGCAG — lower, 12000 fluorescence intensity (a.u.)
- CTAAGCTGTGATTTCTTTTCTTTATGTCACCACCTCCAAACGGAGTCACCTAGTGCAG — lower, 3460 fluorescence intensity (a.u.)
- TTAATTAGACTGACATGTGGGGTCCGCGTGGGTCCCACCACGGAGTCACCTAGTGCAG — the same, 20200 fluorescence intensity (a.u.)
- TAGTCGTGTCAATTTGGAAAATTGGAAAGCCGTGGGGAGACGGAGTCACCTAGTGCAG — lower, 11400 fluorescence intensity (a.u.)
- TGATAATAATCTGTTCAATAATTTATCTTAAACAGGGCCTCGGAGTCACCTAGTGCAG — lower, 11200 fluorescence intensity (a.u.)
- CCCTATCAATTACCTTCACTATCATATTAATCATTGTAGGCGGAGTCACCTAGTGCAG — higher, 24100 fluorescence intensity (a.u.)
- CAAACAGTCAATTAGGCCTAAACAAGTTGCTACGAGCTAGCGGAGTCACCTAGTGCAG — higher, 33200 fluorescence intensity (a.u.)
- ATTAATTAAAGCTAATTAAACGATGTTGTTTATTAGGCTTCGGAGTCACCTAGTGCAG — higher, 58700 fluorescence intensity (a.u.)
- GAATATTAAACTTCCAAAACAGGTCCAAAGCTATGTTCTTCGGAGTCACCTAGTGCAG — higher, 57500 fluorescence intensity (a.u.)
- TAAAATTAAGCTCCAAATAAACTATATAAAATTATGTATTCGGAGTCACCTAGTGCAG — lower, 4090 fluorescence intensity (a.u.)
- GCTAATTATAGTTTAATTAGGCTTAATAAATTTACAGTTTCGGAGTCACCTAGTGCAG — higher, 42300 fluorescence intensity (a.u.)
- CACTTAATTTGTTAATTAAATATATTTTCCAAACAAATTTCGGAGTCACCTAGTGCAG — higher, 39100 fluorescence intensity (a.u.)
- AATTGCGTGATTGTGCTAATCAAAATGCAGAATTGGATATCGGAGTCACCTAGTGCAG — higher, 23000 fluorescence intensity (a.u.)
- CAAAATTAAACTTTAAAATTCAGACTTCAGACTCCAGTGCCGGAGTCACCTAGTGCAG — lower, 13400 fluorescence intensity (a.u.)
- ACTACTAAGTTAATTGCATTTTACTTCTCTCTCAATCTCGCGGAGTCACCTAGTGCAG — lower, 10000 fluorescence intensity (a.u.)
- TTCGATCCTGACTGGAATTGGATGCCTAGTTTGCCTTGCCCGGAGTCACCTAGTGCAG — lower, 4190 fluorescence intensity (a.u.)
- GTTAACTGAATATTATATCGAAGAAAACTTGCATTTCAGACGGAGTCACCTAGTGCAG — lower, 7980 fluorescence intensity (a.u.)
- CTCAAAATTTAAATTTAAGGTTAAAAGTTAAAATTTTACGCGGAGTCACCTAGTGCAG — higher, 21200 fluorescence intensity (a.u.)
- GATAATAGATAATAGATAGATTGAAGATTAGGAAAGGGAACGGAGTCACCTAGTGCAG — higher, 54800 fluorescence intensity (a.u.)
- ACAGAGAGAGGTAGGTGATTGATAATAAGAAAGAAGGGAACGGAGTCACCTAGTGCAG — lower, 13000 fluorescence intensity (a.u.)
- GTCTTTATTTGATTGATCATCTGGCATCAATCAATCGGCTCGGAGTCACCTAGTGCAG — higher, 65500 fluorescence intensity (a.u.)
- GGATTTGATCGATTGGATTTCGATTTGGCCCGCGATTTGGCGGAGTCACCTAGTGCAG — lower, 4010 fluorescence intensity (a.u.)
- ATAGATAGATAGATAGATAGATAGATTGATCGATCGATCGCGGAGTCACCTAGTGCAG — higher, 55400 fluorescence intensity (a.u.)
- TAGTCTTGATTGATTGGCAGATGACAGCATAATAGCCGTACGGAGTCACCTAGTGCAG — higher, 65200 fluorescence intensity (a.u.)
- TTGACTTGTACATAGTAATGATTGGCAGGTAATGACGTACCGGAGTCACCTAGTGCAG — higher, 24100 fluorescence intensity (a.u.)
- AAGATAGATAGATAGATAGATAGATAGATCGATCGATCATCGGAGTCACCTAGTGCAG — lower, 14900 fluorescence intensity (a.u.)
- ACATTGACACCAATCTTGAACATAATAGCGCATTACAGTACGGAGTCACCTAGTGCAG — lower, 7300 fluorescence intensity (a.u.)
- CCTGCATCATCAATCTGCCTACATATCGATCGATTGATCTCGGAGTCACCTAGTGCAG — lower, 4630 fluorescence intensity (a.u.)
- CGATCAATCTCTCTTTATTTATTTGCAGATCGATCAACCTCGGAGTCACCTAGTGCAG — lower, 5760 fluorescence intensity (a.u.)
- TGGGATTGGGAAATAAATGAAGGGTTAGGATTAAATGGAACGGAGTCACCTAGTGCAG — higher, 24100 fluorescence intensity (a.u.)
